# Compound activity from PubChem.
# This is a sample that favours compounds with a hit; in the whole collection about 11% have one here.
# FLuc inh – Photinus pyralis luciferase inhibition; Potency, µM (series often up to 115 µM), usual class: inhibitors; purified P. pyralis luciferase, luminescence, biochemical; hit rate 2.5% among 76,000; AID 1347043; further: on the % scale 0 is the no-effect control and ±100 the full control effect; nearly all actives have a fitted effect of over 65% in size
#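 Luminescence read by CCD imager after adding enzyme (10nM final) to wells holding compound, titrated in qHTS. Substrates 10uM each D-luciferin and ATP; buffer 50mM Tris acetate pH 7.5, 10mM Mg acetate, Tween-20, BSA.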
# hNpr1 antagonist – antagonists of human natriuretic peptide receptor Npr1; P16066; HEK293 hNpr1 GloSensor cGMP, ANP-stimulated luminescence; hit rate 1.6% among 76,000; Potency, µM (top dose mostly 46.3 µM), for inactives: at the top dose activity change, negative = inhibition, hits mostly inhibitors; calls by dose curve; further: on the % scale 0 is the no-effect control and ±100 the full control effect; nearly all actives have a fitted effect of over 60% in size
# Target sequence (P16066 whole entry, looked up): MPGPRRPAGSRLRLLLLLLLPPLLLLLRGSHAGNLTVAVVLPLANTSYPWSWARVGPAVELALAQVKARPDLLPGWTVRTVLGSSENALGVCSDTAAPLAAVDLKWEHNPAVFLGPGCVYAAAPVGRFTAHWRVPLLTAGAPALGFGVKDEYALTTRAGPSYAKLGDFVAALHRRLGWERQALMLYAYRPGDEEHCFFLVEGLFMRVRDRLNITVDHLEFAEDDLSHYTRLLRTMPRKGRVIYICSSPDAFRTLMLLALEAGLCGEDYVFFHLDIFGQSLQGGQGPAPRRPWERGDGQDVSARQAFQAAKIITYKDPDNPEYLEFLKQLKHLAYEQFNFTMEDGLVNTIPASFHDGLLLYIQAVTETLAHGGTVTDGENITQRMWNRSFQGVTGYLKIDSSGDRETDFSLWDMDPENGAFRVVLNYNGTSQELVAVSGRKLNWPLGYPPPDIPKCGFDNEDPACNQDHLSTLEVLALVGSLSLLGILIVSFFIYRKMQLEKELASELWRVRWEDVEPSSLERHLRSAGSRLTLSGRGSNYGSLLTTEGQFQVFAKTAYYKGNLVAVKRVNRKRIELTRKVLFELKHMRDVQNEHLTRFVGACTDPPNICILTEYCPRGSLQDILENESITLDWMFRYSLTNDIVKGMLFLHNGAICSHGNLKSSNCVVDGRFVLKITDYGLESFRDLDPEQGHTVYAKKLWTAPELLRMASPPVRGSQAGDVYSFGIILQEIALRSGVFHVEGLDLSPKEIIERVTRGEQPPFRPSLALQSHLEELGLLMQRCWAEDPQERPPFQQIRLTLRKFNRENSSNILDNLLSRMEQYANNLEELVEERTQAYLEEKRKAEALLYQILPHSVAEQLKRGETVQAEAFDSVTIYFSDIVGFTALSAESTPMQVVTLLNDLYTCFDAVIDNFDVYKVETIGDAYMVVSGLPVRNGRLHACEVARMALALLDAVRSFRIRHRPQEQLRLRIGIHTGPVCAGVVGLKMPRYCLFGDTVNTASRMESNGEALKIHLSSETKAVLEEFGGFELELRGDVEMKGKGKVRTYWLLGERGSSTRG
#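 HEK293 cells stably expressing human Npr1 and cGMP GloSensor pGS-40F, loaded 2 h with 2% GloSensor reagent, given compound 30 min at room temperature. Luminescence read before and 20 min after 0.1 nM hNppA.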
# HEK cytotox – cytotoxic compounds in HEK 293 cells; HEK 293 viability, ATP luminescence (CellTiter-Glo), 48-72 h; Potency, µM (highest dose often 115 µM), inactives show at the top dose activity change, negative = cytotoxicity, hits mostly inhibitors; hit rate 6.6% among 94,000; AID 1345083; further: on the % scale 0 is the no-effect control and ±100 the full control effect; nearly all actives have a fitted effect of over 60% in size
#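 Luminescence from cellular ATP, measured with CellTiter-Glo, indicates HEK 293 viability. Cells plated at 250 cells/well are treated with compound for 48 or 72 hr at 37 degree Celsius before reagent addition.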
# 3T3 cytotox – cytotoxic compounds in NIH 3T3 cells | hit rate 4.3% among 94,000 | Potency, µM (top dose mostly 96.7 µM), for the others: at the highest dose activity change, negative = cytotoxicity, actives largely listed as inhibitors | NIH 3T3 viability, CellTiter-Glo ATP luminescence, 48-72 h | AID 1345082; further: on the % scale 0 is the no-effect control and ±100 the full control effect; nearly all actives have a fitted effect of over 55% in size
#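 Cytotoxicity was measured by CellTiter-Glo ATP luminescence after 48 or 72 h compound exposure at 37 °C. Mouse NIH 3T3 fibroblasts were seeded at 400 cells/well and dosed by 23 nL pin transfer.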
# Npr1 antag conf – hNpr1 antagonism, confirmation assay | hit rate 76% among 1,400 | Potency, µM (highest dose often 57.6 µM), inactives show at the highest dose activity change, negative = inhibition, hits mostly inhibitors | HEK293 hNpr1 cGMP GloSensor luminescence, ANP-stimulated | AID 1347044 | shares compounds with hNpr1 antagonist; calls by dose curve; further: nearly all actives have a fitted effect of over 70% in size
# NPR2 antag – antagonizes human Npr2, subtype selectivity check; shares compounds with hNpr1 antagonist; HEK293 hNpr2 GloSensor cGMP luminescence, CNP-stimulated; Potency, µM (highest dose often 57.6 µM), for the others: top-dose activity change, negative = inhibition, hits mostly inhibitors; hit rate 67% among 1,400; calls by dose curve; further: nearly all actives have a fitted effect of over 70% in size
# FLuc inh counter – inhibits firefly luciferase, false Npr1 antagonist flag; shares compounds with hNpr1 antagonist; purified FLuc enzyme, luminescence, Km substrate; Potency, µM (series often up to 57.6 µM), without a hit: at the top dose activity change, negative = inhibition, usual class: inhibitors; hit rate 0.7% among 1,400; further: 0% is about no effect
# GloSensor cGMP – control cell line activity, Npr1 antagonist counter-screen. Potency, µM (highest dose often 57.6 µM), without a hit: at the highest dose activity change, negative = inhibition, hits mostly inhibitors. HEK293 GloSensor cGMP, SNP-stimulated, luminescence. shares compounds with hNpr1 antagonist. AID 1347051. hit rate 69% among 1,400; calls by dose curve; further: on the % scale 0 is the no-effect control and ±100 the full control effect; nearly all actives have a fitted effect of over 70% in size
# Active calls of the source: *; i = inactive; ? = inconclusive; / = no result shown; [ ] = remark or other dose. Unless noted, the call rests on the fitted dose curve; in most records, active means well fitted curve in the direction sought with a large enough effect; inconclusive means small, poorly fitted or top-dose-only effect, or another doubt; inactive means no such curve, though single readings can be large; an effect the other way counts as inactive or inconclusive. Potency means the concentration at half of the fitted maximal effect.
SMILES,FLuc inh,hNpr1 antagonist,HEK cytotox,3T3 cytotox,Npr1 antag conf,NPR2 antag,FLuc inh counter,GloSensor cGMP
COCC(=O)N1CCN(Cc2ccccc2-c2cccnc2)CC1,/,/,-17%[172 µM],-25%[138 µM],/,/,/,/
Cc1ccc(CN2CCC3(CC2)Cc2ccccc2NC3=O)cc1,i,3%[70.6 µM],-18%[172 µM],-20%[138 µM],/,/,/,/
COc1ccc(C2Cn3cnc(-c4nc(-c5ccc(OC(C)C)cc5)no4)c3CO2)cc1 (centres undefined),?,3%,-13%,-17%,/,/,/,/
CC1Oc2ccc(NC(=O)Cc3ccccc3)cc2CN(Cc2ccc(Cl)cc2)C1=O (centres undefined),i,11µM*,?,?,22µM*,19µM*,4%,17µM*
COc1ccc(Cn2c(=O)c(C(=O)N3CCN(C(=O)C4CCCC4)CC3)nc3cccnc32)cc1,/,/,i,-2%,/,/,/,/
Cc1ncoc1C(=O)N1CC(c2noc(C3CCCN3CC3CC3)n2)C1 (centres undefined),i,1%,-2%,-7%,/,/,/,/
COc1ccc(C(=O)N2CCC3(CC2)COc2ccccc2CN3)cc1,i,13%,?,-13%,/,/,/,/
COc1ccc(OC)c(NC(=O)Cn2c(N3CCc4ccccc4C3)nc(C)cc2=O)c1,i,?,32µM*,28µM*,?,?,1%,?
Cc1nc(-c2ccc(OC3CCN(C(=O)NCC(C)C)C3)cc2)no1 (centres undefined),i,?,?,?,/,/,/,/
CC(=O)Nc1ccc(C(=O)N2CCC3(CC2)N=C(c2ccc(Cl)cc2)NO3)cc1,i,?,?,-19%,22µM*,?,-4%,22µM*
CCNC(=O)C1CCCN(S(=O)(=O)c2ccccc2)CCC(=O)NCC1 (centres undefined),i,3%,i,i,/,/,/,/
CCn1nccc1C(=O)N1CCC(CCn2c(C)cnc2C)CC1,/,/,?,-28%,/,/,/,/
Cc1ccc(NC(=O)c2ccc3c(c2)N(C)C2CCCCN2C3=O)cc1Cl (centres undefined),?,-8%,?,-18%,/,/,/,/
O=C(NCc1nnc2n1CCC2)c1ccc2nc(-c3ccc(F)cc3)cn2c1,?,-1%,i,3%,/,/,/,/
O=C(c1[nH]nc2c1CCc1ccccc1-2)N1CCC(c2noc(-c3cccnc3)n2)C1 (centres undefined),i,13µM*,35µM*,?,22µM*,24µM*,-3%,22µM*
CC(C)(C)CC(=O)N1CCN(c2nc(-c3ccccc3)nc3c2CCC3)CC1,i,-1%,0%,5%,/,/,/,/
Cc1nc2cccnc2n1CC1CCCN(S(=O)(=O)c2ccc(C(C)C)cc2)C1 (centres undefined),i,?,?,?,27µM*,?,4%,24µM*
COc1ccc(CC(=O)Nc2ccc([C@@H](O)[C@H]3COCC(=O)N3Cc3ccc(C(F)(F)F)cc3)cc2)cc1,i,-25%,32µM*,?,?,-18%,-1%,-26%
COc1cccc(N2CCN(c3nc(C(=O)NCc4ccccc4F)cs3)CC2)c1,i,13µM*,45µM*,?,27µM*,?,-3%,?
Cc1ccccc1CNC(=O)c1ccc(CN2C(=O)NC3(CCOCC3)C2=O)cc1,i,-3%,-2%,i,/,/,/,/
CC(C)(C)CC(=O)N[C@H]1C[C@@H](Cc2cc(CN3CCN(c4ccccc4)CC3)on2)C1(C)C,i,2.8µM*,25µM*,?,3.1µM*,3.4µM*,4%,2.4µM*
O=C1N(CC2CC2)CCOC12CCN([S+](=O)([O-])c1ccc(C(F)(F)F)cc1)CC2,i,11µM*,?,?,18µM*,20µM*,-1%[86.2 µM],11µM*
COc1cccc([S+](=O)([O-])N2CCCN(c3ccc4nnc(C)n4n3)CC2)c1,/,/,-3%,-17%,/,/,/,/
Cc1nn2c(c1-c1ccccc1C(C)C)N(Cc1cccc(C(=O)O)c1)CCC2,i,?,56µM*,45µM*,?,-22%[86.2 µM],-2%[86.2 µM],-23%[86.2 µM]
O=C(Nc1cccc2ccccc12)O[C@@H]1CO[C@H]2[C@@H]1OC[C@@H]2Nc1nccc(-c2cccc(F)c2)n1,i,-22%,40µM*,?,?,?,6%,-27%
SMILES,FLuc inh,hNpr1 antagonist,HEK cytotox,3T3 cytotox,Npr1 antag conf,NPR2 antag,FLuc inh counter,GloSensor cGMP
COCCN1CCOc2nc(-c3cc4ccccc4o3)ncc2C1=O,i,13µM*,?,?,9.9µM*,9.9µM*,0.5µM*,7.9µM*
C=CCNC(=O)c1coc(COc2ccc3ccc(OC)cc3c2)n1,i,10µM*,45µM*,?,24µM*,22µM*,-11%,22µM*
COc1ccc(Cl)cc1NC(=O)Cn1c(N2CCC(C)CC2)nc(C)cc1=O,i,11µM*,45µM*,?,19µM*,19µM*,1%,15µM*
COc1ccc(CN2C=C(C(=O)OCc3nc(-c4cccc(OC)c4)no3)C(C)=NS2(=O)=O)cc1,i,?,-20%,?,?,-23%,-14%,?
COc1ccc(NC(=O)CCC2CCN(C(=O)c3ccccc3)CC2)c(OC)c1,i,-10%,?,-27%,/,/,/,/
Cc1nn(-c2ccc(F)cc2)c(Oc2ccc(F)cc2F)c1CCC(=O)NCC1CC1,i,?,?,?,?,?,4%,?
COCCNC(=O)C1(C)CN(Cc2ccccc2)Cc2ccc(Nc3ccccc3)nc21 (centres undefined),i,-2%[70.6 µM],?,?,/,/,/,/
CCCC(O)CN1CCC(=O)N(Cc2ccccc2)Cc2ccccc21 (centres undefined),/,/,?,-11%,/,/,/,/
O=c1[nH]nc2n1CCNCC2,i,-1%,-26%,-4%,/,/,/,/
O=C(NCCc1noc(-c2ccccc2)n1)c1ccccc1,i,-15%,?,-27%,/,/,/,/
Cc1nn2c(c1-c1cccnc1N1CCOCC1)N(CCc1ccccc1)CCC2,i,4µM*,25µM*,?,35µM*,31µM*,-6%[86.2 µM],?
COCCC(=O)NCCC1CCN(C(=O)Nc2ccc(C)cc2)CC1,?,3%,16%,i,/,/,/,/
